In PubChem BioAssay AID1347423 (Functional Genomics Laboratory (NCATS/FGL), 2020):
Among all 52,000 sequences or so, about 210 (0.4%) were called active.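 The calls were made as follows: active = gene whose silencing raises cell survival under the drug, median off-target-corrected z-score across its silencing RNAs 2 or more; inactive = the rest.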 This excerpt belongs to a sample that is enriched for actives.

experiment: Resistance to Poly (ADP-Ribose) Polymerase inhibitor: Gene Identification via Genome-wide siRNA Screen; conditions: mouse BRCA2 R2336H ES cells, olaparib, CellTiter-Glo viability; active compounds read high
In short: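 Mouse BRCA2 R2336H ES cells were reverse-transfected with siRNA (20 nM final), treated at 48 h with 500 nM olaparib, and read by CellTiter-Glo after 72 h. Scores: MAD-based z per siRNA, median per gene, seed off-target correction.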

Row | Sequence | z-score
1 | GGUGUGGGUGGGAAAAGAATT against 2610027C15Rik | -1.77 (inactive)
2 | GGUGAAACUGAAUAAAAUCTT against 4931406C07Rik | 1.09 (inactive)
3 | CGUUUGCUCUAAAGCCAGGTT against BC004728 | 1.02 (inactive)
4 | CCGAAAUAAGGCUAGCUCATT against Rfxdc1 | 1.33 (inactive)
5 | GGCCGAGUACAAACGUGGATT against AU019532 | 0.561 (inactive)
6 | GGUACUAAACACCAACUCCTT against B230315M08Rik | 1.28 (active)
7 | GGAAACCAGACUUUCCCUATT against V1ra5 | -0.806 (inactive)
8 | GCCUCAGAAAAACAUCUAUTT against BC008103 | 2.16 (inactive)
9 | GCUGUUUUAUCUCCAAUGGTT against Araf1 | 1.6 (active)
10 | GCUGAUUUCCAAAGAUAAUTT against Glycam1 | 0.301 (inactive)
11 | GGAUGCUCUCUUAAAUGGATT against AI595338 | -0.0806 (inactive)
12 | GGAGGAGAGGUACAAACGGTT against Cxxc1 | -1.2 (inactive)
13 | GCGCAAGUACCUCAAGAGUTT against Grem2 | 0.717 (inactive)
14 | CCACAGCCAAAUGCACAAGTT against Gm1631 | -0.237 (inactive)
15 | GGUGGUCUGGUUCAAGGAUTT against Mylk | -0.558 (inactive)
16 | CCGACAAAUAAAGGCUUUATT against Ddx52 | -0.0103 (inactive)
17 | CAAAUUAUGAGUGAGAACCTT against Olfr340 | -1.17 (inactive)
18 | GGCGGUGAUCCAGGGUUUATT against Klc2 | -0.0337 (inactive)
19 | GGACUACCUCACACUCUUCTT against Oprs1 | -0.235 (inactive)
20 | CCUGCCUUUUCCUAAUGAATT against Ovca2 | 0.573 (inactive)
21 | CCUAUAUGCGCUAUUUGAATT against 4732465J09Rik | 0.557 (inactive)
22 | GGAGACUCAGGAAAAAAUUTT against Olfr1424 | 0.238 (inactive)
23 | GGAAUCGUCUGAGAAAUUCTT against Lgmn | 0.618 (inactive)
24 | GGUUGUUUAAACUCAGUUUTT against Slco4c1 | -1.83 (inactive)
25 | GGACCUAGAGGAAGUGAAATT against Apoa1 | 2.05 (active)
26 | GCAAUGAACUAUGAAGGCATT against Npm1 | 0.811 (active)
27 | GGCAGAGAAAAGGACCUUUTT against 2400002F11Rik | -1.69 (inactive)

Row | Sequence | z-score
28 | GCGAACAGAAAAGACCAAUTT against Col4a5 | 1.11 (inactive)
29 | GCUUUACUUCUUCCUCAUUTT against Olfr924 | -0.698 (inactive)
30 | GGAGCUUCUAGAGAAGAUCTT against Leng5 | -2.29 (inactive)
31 | CCAUGUCCAAUGAGGACUUTT against Htr1b | 1.74 (active)
32 | GGAGCUCAGAUGCAAUGAGTT against Zfp393 | -0.714 (inactive)
33 | CCUUUCAGGCCAAUUGGCATT against Ube2l6 | 0.111 (inactive)
34 | CGGGAACUCACCGAAAAGATT against 4921521N14Rik | 0.566 (inactive)
35 | GGAGACAAAUAUGAUGUAUTT against Hook1 | -1.94 (inactive)
36 | GCCUUUAUAGUCUUAAGCATT against 2810475A17Rik | -1.55 (inactive)
37 | CCUCUCCUACACUUCAAAATT against Cmya4 | 0.746 (inactive)
38 | GCAACUAGCCUGUUCUAUCTT against AI325941 | 1.68 (inactive)
39 | CCAAAUUCAUUCUAGCUCGTT against Copeb | 0.474 (inactive)
40 | GGUACCUGUUUGUUUUACATT against Epb4.1l4b | 5.02 (inactive)
41 | GGAUCUAUAAGGACUACAUTT against Bmp7 | -0.68 (inactive)
42 | CCACUGAAGUUUUCAUUCUTT against Olfr1055 | 0.663 (inactive)
43 | GGUCGGUGUUUUAUCUGCUTT against BC019537 | -1.19 (inactive)
44 | GGGUUAUACCAAGUCCAUUTT against Mapk1 | 3.33 (active)
45 | GCAUAUGGUCCACUAAAAATT against Kcnj4 | 0.316 (inactive)
46 | GGCAGUGGCUUGGAUAAAUTT against 5730457F11Rik | 2.83 (active)
47 | GGUGGCAUGUCAUUGCUUCTT against Igf2 | 1.16 (inactive)
48 | GAUCACAGUCACGAUAUAATT against Prss19 | -1.28 (inactive)
49 | GGACUGGUUCUUCAGUACCTT against Cradd | 2.24 (inactive)
50 | GACAAGACAAGUUUUGGUATT against Elmo1 | -0.497 (inactive)
51 | GGAUCCAAGUUCCUGGCUCTT against A330096I21Rik | -0.601 (inactive)
52 | GGCCAGGAGAAGAAGAUACTT against E130014J05Rik | 4.51 (active)
53 | GCUCAGACCAUAGUUUCUATT against A930002I21Rik | 1.53 (inactive)
54 | GGACAAAGAAGACUCCCGATT against Dpf2 | 0.386 (inactive)

Row | Sequence | z-score
55 | GCUACGAGAGGUCAUUUCCTT against Chrnb1 | 2.48 (active)
56 | GCGAUUCAAACUUAUUCGATT against Pcdhb15 | 0.749 (inactive)
57 | CCGGGUGCUGUUCUAUAAGTT against Pecam1 | 0.0651 (inactive)
58 | GGCCUUCAAUCACCUAGAGTT against Pde6g | 2.23 (active)
59 | GGAAGAAAUGGACCAGCUGTT against Brp16 | -1.27 (inactive)
60 | CGGACUAAGUUUCAAAUCGTT against Pcdha2 | -0.594 (inactive)
61 | GAUUACAGACAGUGGAAAATT against Ndufb3 | 0.951 (inactive)
62 | GGCUUUGUGCUAAAAAAAATT against Pgm2l1 | 0.12 (inactive)
63 | GCCCGCUCUCGGAUUUUGATT against Htr1b | 2.87 (active)
64 | GGGCUGAUGUGGGCUAAAUTT against 1110001E17Rik | 4.07 (active)
65 | GGAAGAAUUGAACCACAGGTT against Papolg | 0.756 (inactive)
66 | CCCUUCCAACAAUUAUACUTT against Tmem27 | 1.04 (inactive)
67 | GCACUUGGGUAAAAAACUCTT against Bcorl1 | 0.555 (inactive)
68 | GGAUAAAUGGUUCUAGAAATT against 3110006P09Rik | -0.433 (active)
69 | GGCCAAAGAGGAGGAAAACTT against D5Bwg0834e | -0.569 (inactive)
70 | CCAUUUAACCGUAAGACGUTT against Krtap8-2 | 0.535 (inactive)
71 | GGAGUUCAUUCUGAAUCAGTT against Etohi2 | -0.817 (inactive)
72 | CGAGGGAUAAGAGUCUACGTT against D4Bwg1540e | -0.0629 (inactive)
73 | GCUGACCCAGCUAUGUACUTT against 4930519N13Rik | -0.26 (inactive)
74 | GGAUGAUACUUCAUUACACTT against Ankrd12 | -0.613 (inactive)
75 | GGAAAGUUGUAUUUGAUGUTT against Nudt7 | 0.299 (inactive)
76 | GGCUAGCUAACUAUCUCUGTT against 9230105I15Rik | 0.89 (inactive)
77 | GGAGUACCUGGACAUUGUGTT against 1110032N12Rik | 0.677 (inactive)
78 | GGGUUCCUCCUUUCACAGATT against Ppia | -0.754 (inactive)
79 | GGUACAGGAAAAAAGAAGATT against Msl31 | -0.435 (inactive)
80 | CCUAUGUCAUCAUUGGAGUTT against 2310005G13Rik | 0.537 (inactive)
81 | CGAACAGUCUGUAUGGCGATT against Jak1 | 3.46 (active)

Row | Sequence | z-score
82 | CCAGCACUCAAUCCUGUAATT against Olfr305 | -1.73 (inactive)
83 | GGAUCACUACCAUGAAAACTT against Bace1 | -0.551 (inactive)
84 | GCAUGAAAACACGUUUGGGTT against Hdac11 | 0.768 (inactive)
85 | CCACUUUUAAAGGAAUGUGTT against Ncoa1 | -0.0128 (inactive)
86 | GGACCAGGUUCACUUCCCUTT against Ovol1 | 0.343 (inactive)
87 | GGCGAUCUAUCACACUGUGTT against Chst7 | 1.39 (inactive)
88 | GGCAUCUUCAAAUGACAUATT against Cic | 2.45 (active)
89 | GGAAGUUCAACACCUCCAGTT against BC023296 | -0.673 (inactive)
90 | GGGCUACAGCAUGUAUGAGTT against BC057627 | 2.38 (active)
91 | GGGCAUACAUAUAACCUAUTT against Plekhc1 | 0.785 (inactive)
92 | GGAGAGGAAUGGUGUGUUATT against 4931428D14Rik | -0.16 (inactive)
93 | CAAACCCAUGUUCUAAAUGTT against Oog3 | 0.339 (inactive)
94 | CCAUCUACGUGGGACACAATT against Atp11a | -1.41 (inactive)
95 | CCUAUGCUAUGUAGUUUAATT against Adam21 | 0.555 (active)
96 | GGGUGCUUAAUAAACAUAATT against Slc22a8 | 1.12 (inactive)
97 | GGAGGUCGCUUCCUAUUACTT against Tat | 1.26 (active)
98 | CCCACUCCAAACAUCUAAATT against Gadd45b | 0.111 (inactive)
99 | GGAAAUUCAGCAUGGAGCCTT against Vgll4 | -0.472 (inactive)
100 | GGUCCUUCCUCAGAUCCCUTT against 5730457F11Rik | 1.66 (active)
101 | GGGUUUUUUUUUUCCUUCCTT against Hsd17b1 | 1.88 (active)
102 | GGGCUUCGAUGCUAUCAUCTT against 6430573F11Rik | 0.734 (inactive)
103 | GGGCAUAGAGUCUCAAACUTT against Ptger1 | 0.492 (inactive)
104 | CGCUGAAAUAAAGACCAGATT against 2400010G15Rik | 1.99 (active)
105 | UUCUGUGCAUCCUGUCCUATT against Kcnk15 | -0.484 (active)
